Compound activity from PubChem BioAssay.
HCMV antiviral – blocks human cytomegalovirus replication. HFF cells, HCMV-luciferase reporter, 72 h; active compounds read low. activity change, negative = inhibition, % at 57.5 µM. 410,000 tested, 4.5% active; in the data active means activity change below about -60%; inconclusive means no clear call, values can overlap the other calls; inactive means above about -39%
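Luciferase read-out from HCMV-luciferase-infected HFFs (MOI 1 PFU/cell) 72 h post infection at 37C; compounds added after 16 h cell attachment; activity normalized between buffer-only basal and Salinomycin (10uM) inhibitor controls.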
HCV inhibitor – HCV inhibition; Huh7.5.1 HCVcc-Cre infection, luciferase reporter, 44 h; Potency, µM (titrated, usually from 41.8 µM), inactives show top-dose activity change, negative = inhibition, most hits filed as inhibitors; 340,000 tested, 3.4% active; AID 651820; active means well fitted inhibition curve with a large enough effect; inconclusive means small, poorly fitted or top-dose-only effect, or another doubt; inactive means no such curve, though single readings can be large or run the other way; further: potency means the concentration at half of the fitted maximal effect
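HCVcc-Cre virus at an moi near 0.5 was added right after compound to cells cultured 4 h from seeding (1,000 cells/well). Luciferase activity was determined 44 h later, 15 min after substrate addition at RT.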
LASV entry inh – Lassa virus entry inhibition | Lassa virus pseudotype entry inhibition, cell reporter | Potency, µM (highest dose often 37.9 µM), for inactives: at the top dose activity change, negative = inhibition, actives largely listed as inhibitors | 300,000 tested, 1.2% active | AID 540256; calls by dose curve; tested in HEK293 cells; further: potency means the concentration at half of the fitted maximal effect; nearly all actives have a fitted effect of over 50% in size
FMDV antiviral – antivirals against foot and mouth disease virus | Potency, µM (top dose mostly 57.9 µM), for the others: at the highest dose activity change, negative = inhibition, hits mostly inhibitors | AID 1159524 | FMDV antiviral cell-based qHTS | 410,000 tested, 1.2% active; calls by dose curve; tested in HEK293T cells; further: read-out not given here; potency means the concentration at half of the fitted maximal effect; nearly all actives have a fitted effect of over 45% in size
MARV entry inh – inhibitors of Marburg virus binding or cell entry | Marburg virus pseudotyped entry inhibition, cell reporter | AID 540276 | Potency, µM (titrated, usually from 37.8 µM), for the others: top-dose activity change, negative = inhibition, actives largely listed as inhibitors | 300,000 tested, 1.8% active; calls by dose curve; tested in HEK293 cells; further: potency means the concentration at half of the fitted maximal effect
The depositor's hits bear a star; [ ] = dose if it differs, or a comment. Shown are actives, neighbours in structure and some others; about 7.9% of the full set was active somewhere. On the % scale 0 is the no-effect control and ±100 the full control effect.

Screening Cc1ccccc1Oc1nc2c(C)cccn2c(=O)c1/C=C(\C#N)C(=O)NC1CCS(=O)(=O)C1 (centres undefined) returned HCMV antiviral 85.4, HCV inhibitor -22.1%, LASV entry inh 12.6µM*, FMDV antiviral 20µM* and MARV entry inh inconclusive.
Screening CCOC(=O)Cc1c(C(=O)OCC)nnc2c(-c3ccccc3)c(C)nn12 returned HCMV antiviral -7.0, LASV entry inh -2.6%[46.1 µM], FMDV antiviral -20.0% and MARV entry inh -10.8%[46.1 µM].
Screening O=S(=O)(Cc1ccccc1)Oc1ccccc1 returned HCMV antiviral -62.5*, HCV inhibitor 10.8%, LASV entry inh 23.0%[46.1 µM], FMDV antiviral -1.7% and MARV entry inh 26.8%[46.1 µM].
N#Cc1cccc(C(c2nnnn2C2CCCC2)N2CCC(Cc3ccccc3)CC2)c1 (centres undefined) was read as HCMV antiviral -35.5, HCV inhibitor inconclusive, LASV entry inh -27.0%, FMDV antiviral -2.8% and MARV entry inh inconclusive.
Screening CC(=O)C1=C(C)N(CC#C[Si](C)(C)C)C(=O)N(C(C)=O)C1c1ccccc1 (centres undefined) returned LASV entry inh inconclusive and MARV entry inh -11.8%[14.2 µM].
`CCN(c1cccc(C)c1)S(=O)(=O)c1ccc2c(c1)CCCN2C(C)=O` gave HCMV antiviral inconclusive, HCV inhibitor -14.3%, LASV entry inh inconclusive, FMDV antiviral -14.3% and MARV entry inh inconclusive.
`CC(=O)Nc1ccc(NC(=O)c2nc(SCc3ccccc3C)ncc2Cl)cc1` gave HCMV antiviral -14.8, LASV entry inh 0.6%[46.1 µM], FMDV antiviral 0.0% and MARV entry inh 23.7%[46.1 µM].
Screening COc1ccc(Sc2nc(-c3ccccn3)ncc2OC)cc1 returned HCMV antiviral inconclusive, HCV inhibitor inconclusive, LASV entry inh 20.6µM*, FMDV antiviral -21.1% and MARV entry inh 16.4µM*.
Screening Cc1ccccc1OCc1nnc(SCC(=O)Nc2ccc3c(c2)oc2ccccc23)n1C returned HCMV antiviral -1.2, HCV inhibitor inconclusive, LASV entry inh -8.6%, FMDV antiviral 16.7% and MARV entry inh 13.2%.
For O=C(/C=C/c1ccccc1)NC(=S)Nc1ccccc1O the results were HCMV antiviral -24.4, HCV inhibitor -21.1%, LASV entry inh inconclusive, FMDV antiviral 3.2% and MARV entry inh inconclusive.
`CCCCn1c2c(c(=N)c3ccccc31)CCC2` gave HCMV antiviral -36.2, HCV inhibitor -17.1%, LASV entry inh 5.8%, FMDV antiviral -28.9% and MARV entry inh 15.7%.
`Cc1ccc(Nc2nc(N)nc(N)c2S(=O)(=O)c2ccccc2)cc1` gave HCMV antiviral -11.7, LASV entry inh -25.7%[46.1 µM], FMDV antiviral -13.2% and MARV entry inh inconclusive.
`NC1=C(Br)C(=O)c2ncccc2C1=O` gave HCMV antiviral -101.5*, HCV inhibitor inconclusive, LASV entry inh inconclusive, FMDV antiviral 3.98µM* and MARV entry inh 2.51µM*.
For COc1ccc(NC(=O)/C=C/c2ccc(OC(F)F)cc2)cn1 the results were HCMV antiviral -12.3, HCV inhibitor 11.2µM*, LASV entry inh inconclusive, FMDV antiviral -30.0% and MARV entry inh inconclusive.
Screening CCOC(=O)c1c(-c2ccc(OC)cc2)oc2ccc(OCC(N)=O)cc12 returned HCMV antiviral -10.4, HCV inhibitor 2.24µM*, LASV entry inh -22.1%[46.1 µM], FMDV antiviral -14.5% and MARV entry inh -18.5%[46.1 µM].
CCC(=O)Nc1cccc(-c2ccc(N3CCC(C)CC3)nn2)c1 was read as HCMV antiviral -67.0*, HCV inhibitor -5.1% and FMDV antiviral -73.9%.
Screening Cc1ccc2nc(NNC(=O)c3ccc(S(=O)(=O)N4CCc5ccccc5C4)cc3)sc2c1 returned HCMV antiviral -99.1*, HCV inhibitor 2.51µM*, LASV entry inh inconclusive, FMDV antiviral inconclusive and MARV entry inh inconclusive.
Screening COc1ccccc1C(=O)NC(=S)Nc1ccc(Cc2ccncc2)cc1 returned HCMV antiviral -76.3*, HCV inhibitor inconclusive and FMDV antiviral -15.7%.
CC(C)(C)c1ccc(OCC(=O)NCC2(N3CCOCC3)CCCCC2)cc1 was read as HCMV antiviral -72.7*, LASV entry inh inconclusive, FMDV antiviral inconclusive and MARV entry inh inconclusive.
For Cc1ccccc1COC(=O)c1ccc(-c2nnn(Cc3ccccc3F)n2)cc1 the results were HCMV antiviral -3.2, LASV entry inh 13.8%[46.1 µM], FMDV antiviral -9.3% and MARV entry inh 2.5%[46.1 µM].
For CCCc1cc(N2CCN(c3ccc(OC)cc3)CC2)n2cnnc2n1 the results were HCMV antiviral -78.4*, LASV entry inh -20.3%[46.1 µM], FMDV antiviral inconclusive and MARV entry inh -29.5%[46.1 µM].
For O=C(NCCCn1ccnc1)c1cc(-c2ccc(Cl)cc2)nc2ccccc12 the results were HCMV antiviral 20.3, HCV inhibitor 11.2µM*, LASV entry inh -12.7%, FMDV antiviral -26.1% and MARV entry inh 4.6%.
`COc1cccc(CN2CCCC(c3nc(-c4ccncc4)ncc3-c3ccccc3)C2)c1O` (centres undefined) gave FMDV antiviral -25.8%.
`COc1ccc(OC)c(CC2C(=O)Nc3ccc(Br)cc32)c1` (centres undefined) gave HCMV antiviral -90.2*, LASV entry inh inconclusive, FMDV antiviral 12.6µM* and MARV entry inh inconclusive.
Cc1oc2c(cc(NS(=O)(=O)c3ccc(F)cc3)c3ccccc32)c1C(=O)OCc1ccccc1 was read as HCMV antiviral 29.6, LASV entry inh 5.4%[46.1 µM], FMDV antiviral 22.0% and MARV entry inh -7.7%[46.1 µM].
`CCOc1ccccc1Nc1nnc(SCC(=O)N2CCCC2)s1` gave HCMV antiviral 141.2, HCV inhibitor 25.1µM*, LASV entry inh 13.4%, FMDV antiviral 17.9% and MARV entry inh 13.1%.
For CCOC(=O)c1c(NC(=O)CN2CCCc3ccccc32)sc(C)c1C the results were HCMV antiviral -36.4, HCV inhibitor 3.16µM*, LASV entry inh -19.1%, FMDV antiviral -22.5% and MARV entry inh inconclusive.
Screening Cc1ccc(Sc2cc(C(=O)NCCCN(C)C)c3ccccc3n2)cc1 returned HCMV antiviral -39.1, HCV inhibitor inconclusive, LASV entry inh inconclusive, FMDV antiviral -2.4% and MARV entry inh inconclusive.
CC(NC(=O)c1ccccc1F)c1nnc(SCC(=O)NC2CCCC2)n1C (centres undefined) was read as HCMV antiviral -64.2*, HCV inhibitor 7.9%, LASV entry inh 7.6%[46.1 µM], FMDV antiviral -10.0% and MARV entry inh -20.1%[46.1 µM].
Cc1noc(C)c1COc1ccccc1C(=O)NCCc1ccccc1 was read as HCMV antiviral -16.5, HCV inhibitor 3.16µM*, LASV entry inh 7.8%, FMDV antiviral -16.0% and MARV entry inh -10.7%.
For COc1ccccc1OCC(=O)N(Cc1ccc(N(C)C)cc1)CC1CCCO1 (centres undefined) the results were HCMV antiviral -2.3, LASV entry inh inconclusive, FMDV antiviral -6.5% and MARV entry inh 13.0%[46.1 µM].
Screening CNc1nc(Nc2ccc(C)cc2C)c2sccc2n1 returned HCMV antiviral -62.5* and FMDV antiviral inconclusive.
